aSyn 5UTR act: Activators working through SNCA 5'UTR binding (MLPCN) | alpha-synuclein 5'UTR reporter, activators screen | activity score, % (tested at 7.5 µM), hits read low | 7.1% of 300,000 active; in the data active = activity score below about -60%
Of the large screens only hits and unclear results are named; the others gave an inactive call. Not all results are given here.

O=C(COc1ccccc1F)Nc1ccc2c(c1)OCCO2	aSyn 5UTR act -75.4
Cc1ncc(CO)c(/C=N/Nc2ccc(C(F)(F)F)cn2)c1O	none
Cc1cccc(C(=O)NC(C(=O)Nc2nc(-c3ccccn3)cs2)C(C)C)c1 (stereo not given)	none
CCS(=O)(=O)N1Cc2ccccc2CC1C(=O)Nc1nccs1 (stereo not given)	aSyn 5UTR act -166.5
Cc1ccc(C2Nc3ccccc3-c3nc4ccccc4n32)o1 (stereo not given)	aSyn 5UTR act -104.3
CCN(CC)C(=O)Oc1ccc2c(=O)c(-c3ccc(OC)cc3)coc2c1	aSyn 5UTR act -125.2
CCOC(=O)c1sc(-c2cccs2)nc1C	aSyn 5UTR act -65
O=[N+]([O-])c1cccc(-c2nnc(-c3ccccc3)o2)c1	none
Cc1ccc(N(C)S(=O)(=O)c2ccc(-c3cnc(C4CC4)o3)cc2)cc1	none
CN(C)Cc1c(C(=O)Nc2ccccc2)[nH]c2ccccc12	aSyn 5UTR act -76
Cc1ccc(OCCNC(=O)c2ccc(C)cc2)cc1	aSyn 5UTR act -148
COc1ccc(C(=O)/C=C/C(=O)N(CC(=O)NC2CCCCC2)CC2CCCO2)c(O)c1 (stereo not given)	none
Cc1cccc(NC(=O)c2ccc(Cl)c(S(=O)(=O)N3CCCC3)c2)n1	aSyn 5UTR act -68
N/C(=N\OC(=O)Cc1cccs1)c1ccc(Br)cc1	aSyn 5UTR act -105.6
CC(C)N(Cc1cn[nH]c1-c1ccc(-c2ccccc2)cc1)Cc1nccn1C	aSyn 5UTR act -105.8
Cc1nc2nc(-c3cccs3)[nH]c2cc1Br	aSyn 5UTR act -149
O=C(Nc1cc2nn(-c3ccccc3)nc2cc1Cl)c1ccco1	aSyn 5UTR act -128.8
CCCCOc1ccc(-c2[nH]ncc2C=O)cc1	aSyn 5UTR act -82
Cc1ccc(Oc2cc(C)nc(-c3ccccc3O)n2)cc1	aSyn 5UTR act -69
CCO[C@@H]1OC(C(=O)Nc2ccccc2)=C[C@H](c2coc3ccccc3c2=O)[C@H]1CCCO	none
N#CC(Cc1ccc(OC(F)F)cc1)c1nc2ccccc2[nH]1 (stereo not given)	aSyn 5UTR act -157
CCCc1cc(=O)n2c([nH]c3ccccc32)c1C#N	aSyn 5UTR act -70
CN(C(=O)/C=C/c1ccccc1)C1CCCCC1	aSyn 5UTR act -98
Cc1ccc(OCc2nc(-c3ccccn3)no2)cc1	aSyn 5UTR act -63.8
CCn1nccc1C(=O)Nc1ccc(Cl)cn1	aSyn 5UTR act -96
CSc1nn(-c2ccc(C(=O)OCC(=O)NC(=O)NC(C)C)cc2)c(=S)s1	aSyn 5UTR act -69
CC(C)C(=O)Nc1nc(-c2ccc3c(c2)CCN3C(=O)C2CC2)cs1	aSyn 5UTR act -101
COc1ccc(/C=C/c2nnc(NC(C)=O)s2)cc1	aSyn 5UTR act -117
Clc1ccccc1Nc1nc(-c2cccnc2)cs1	aSyn 5UTR act -185.3
CC(=O)NC1=NN(C(C)=O)C(c2ccc(C(C)C)cc2)S1 (stereo not given)	aSyn 5UTR act -77
CCN(CC)S(=O)(=O)c1ccc(N2CCOCC2)c(NC(=O)c2cc(-c3ccccn3)nc3ccccc23)c1	none
O=C(Nc1nc(-c2ccccn2)cs1)c1ccc(Cl)s1	none
CCOC(=O)N1CCN(C(=O)c2ccc3oc(CCCc4ccccc4)nc3c2)CC1	aSyn 5UTR act -150
O=C(Nc1cccc([N+](=O)[O-])c1)c1ccc(CN2CCOCC2)cc1	aSyn 5UTR act -124
CC(=O)C1=C(C)OC(N)=C(C#N)C1c1cc([N+](=O)[O-])ccc1Cl (stereo not given)	aSyn 5UTR act -69
CSc1nnc2c(n1)OC(C)N(C(=O)c1ccccc1)c1ccccc1-2 (stereo not given)	aSyn 5UTR act -65
CCOc1ccc(-c2nc(C)c(C(C)=O)n2O)cc1	aSyn 5UTR act -173
Cc1ccc(S(=O)(=O)CC(=O)c2ccc3c(c2)OCCO3)cc1	aSyn 5UTR act -69.7
CCCOC(=O)c1ccc(NC(=O)C2CCCO2)cc1 (stereo not given)	aSyn 5UTR act -110
O=C(Nc1ccc2oc(-c3ccc(F)cc3)nc2c1)c1ccccc1F	aSyn 5UTR act -113
O=C(Cn1cnc2ccccc2c1=O)c1ccc2c(c1)OCCO2	aSyn 5UTR act -130
COc1ccc(CCNC(=O)c2ccc3c(c2)OCCO3)cc1	aSyn 5UTR act -135
Cc1ccc(-c2cc(C(=O)N3CCCC3)no2)cc1	none
CCc1ccc2[nH]c(C(=O)Nc3ccc(C)c(F)c3)cc2c1	aSyn 5UTR act -109
COC(=O)C1C(=O)C(C(=O)/C=C/c2ccccc2)C(=O)CC1(C)C (stereo not given)	aSyn 5UTR act -134
CC(=O)c1ccc(-c2nc3ccccc3n2C)o1	aSyn 5UTR act -142.5
O=C(CSCC(=O)N1CCCc2ccccc21)Nc1nc(-c2ccccc2)cs1	aSyn 5UTR act -100
COCCNC(=O)/C(C#N)=C/c1cc(C)n(-c2ccc(C)cc2)c1C	aSyn 5UTR act -133.4
Cc1nn(-c2ccccc2)c(C)c1Cc1ccc(O)cc1	aSyn 5UTR act -117
OCC(O)/C=N/Nc1nc2ccccc2s1 (stereo not given)	aSyn 5UTR act -72
O=C(Nc1ccc(CN2CCCCC2)cc1)c1ccc(Br)o1	aSyn 5UTR act -76
COCC1CCCCN1C(=O)c1ccc2oc(CCCc3ccccc3)nc2c1 (stereo not given)	aSyn 5UTR act -86
CCOc1ccc(NC(=O)Nc2cccc(C)n2)cc1	aSyn 5UTR act -143
CCOC(=O)C1(Cc2ccccc2)CCCN(C(=O)c2cnn(CC)c2)C1 (stereo not given)	aSyn 5UTR act -77.7
Cc1cc(SCC(=O)N/N=C/c2ccc(O)c(O)c2O)c(C)cc1Br	none
COc1cc2c(cc1OC)-c1c(OC)c(OC)cc3ccnc(c13)C2=O	none
O=C(NCCc1cccc(Cl)c1)c1cccs1	aSyn 5UTR act -115
CC(=O)c1sc(Nc2cccc(C)c2)nc1C	aSyn 5UTR act -165
O=C(COC(=O)CCc1nc2ccccc2s1)Nc1nc(-c2ccccc2)cs1	aSyn 5UTR act -84
O=C(c1ccco1)n1nc(-c2ccccc2)nc1SCc1ccccc1	aSyn 5UTR act -112
O=[N+]([O-])c1cccc(-c2nnc(-c3ccc4c(c3)OCO4)o2)c1	aSyn 5UTR act -78
c1ccc(SCc2cc(-c3ccccc3)no2)cc1	aSyn 5UTR act -143
Cc1ccc(C(=O)NNc2c3ccccc3nc3ccccc23)cc1	aSyn 5UTR act -87
CN(C)CCn1cnc2c(c1=N)C(c1ccccc1)c1ccc3ccccc3c1O2 (stereo not given)	none
Cc1ccc(/C=N/Nc2ccccn2)s1	aSyn 5UTR act -149
COc1cc2ccccc2cc1C(=O)NCC(c1cccs1)N(C)C (stereo not given)	aSyn 5UTR act -106
COCCNc1nc(N)c([N+](=O)[O-])c(NC2CCCCC2)n1	none
CCOc1ccc(-c2cc(C(=O)N3CCCC3)c3ccccc3n2)cc1	aSyn 5UTR act -68
CCS(=O)(=O)N1Cc2ccccc2CC1C(=O)Nc1cccc(OC)c1 (stereo not given)	aSyn 5UTR act -87.4
COc1ccc(-c2nc3n(c2C)Cc2ccccc2-3)cc1	aSyn 5UTR act -129.5
Cc1cc(C(=O)Nc2ccc3c(c2)OCCO3)c(C)o1	aSyn 5UTR act -113
CC(C)c1ccc(CNNC(=O)c2ccccc2)cc1	aSyn 5UTR act -105
COC(=O)c1nn(-c2ccc(-c3ccccc3)cc2)cc1O	none
CC(=O)c1c(C)[nH]c(C(=O)Nc2nc(C)cs2)c1C	none
COc1ncccc1-c1nnn(-c2ccc(Cl)nc2)n1	aSyn 5UTR act -74
C=C(C)C1CC=C(C)/C(=N/Nc2ccccc2[N+](=O)[O-])C1 (stereo not given)	aSyn 5UTR act -144
COc1ccc(NC(=O)c2cc3ccccc3o2)cn1	aSyn 5UTR act -216
COc1ccc(Cn2c(-c3ccc(Br)cc3)c[n+]3ccccc23)cc1	aSyn 5UTR act -143
COC(=O)C(=Cc1ccc(OCc2ccc([N+](=O)[O-])cc2)c(OC)c1)C(=O)OC	aSyn 5UTR act -259
OCc1ccc(N=Nc2ccccc2)cc1	aSyn 5UTR act -84

Screens (PubChem BioAssay)
